# Several values for one entry are separate records, joined by “and”; a condition that tells them apart may be missing. Equal entries are not always repeated. Where two headings read alike, the source gives them in different places.
# Assays:
# [1] = tested on: CDKL2; settings: concentration: 1 μM, replicates: in singlicate, n = 1
# [2] = tested on: CDKL3; settings: concentration: 1 μM, replicates: in singlicate, n = 1
# [3] = tested on: CDKL5; settings: concentration: 1 μM, replicates: in singlicate, n = 1
# [4] = tested on: CHEK1; settings: concentration: 1 μM, replicates: in singlicate, n = 1
# [5] = tested on: CHEK2; settings: concentration: 1 μM, replicates: in singlicate; n = 1
# [6] = tested on: CIT; settings: concentration: 1 μM, replicates: in singlicate, n = 1
# [7] = tested on: CLK1; settings: concentration: 1 μM, replicates: in singlicate, n = 1
# [8] = tested on: CLK2; settings: concentration: 1 μM, replicates: in singlicate, n = 1
# [9] = tested on: CLK3; settings: concentration: 1 μM, replicates: in singlicate, n = 1
# [10] = tested on: CLK4; settings: concentration: 1 μM, replicates: in singlicate, n = 1
# [11] = tested on: CSF1R-autoinhibited; settings: concentration: 1 μM, replicates: in singlicate, n = 1
# [12] = tested on: CSF1R; settings: concentration: 1 μM, replicates: in singlicate, n = 1
# [13] = tested on: CSK; settings: concentration: 1 μM, replicates: in singlicate; n = 1
# [14] = tested on: CSNK1A1L; settings: concentration: 1 μM, replicates: in singlicate, n = 1
# [15] = tested on: CSNK1A1; settings: concentration: 1 μM, replicates: in singlicate; n = 1
# [16] = tested on: CSNK1D; settings: concentration: 1 μM, replicates: in singlicate, n = 1
# [17] = tested on: CSNK1E; settings: concentration: 1 μM, replicates: in singlicate, n = 1
# [18] = tested on: CSNK1G1; settings: concentration: 1 μM, replicates: in singlicate, n = 1
# [19] = tested on: CSNK1G2; settings: concentration: 1 μM, replicates: in singlicate; n = 1
# [20] = tested on: CSNK1G3; settings: concentration: 1 μM, replicates: in singlicate, n = 1
# 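Note: KINOMEscan kinase panel screen.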
smiles,measurement,setting,value
Clc1cc(Nc2ncnc3cc[nH]c23)ccc1OCc1ccccn1,%Inh,[1],0%
same,%Inh,[2],31%
same,%Inh,[3],8%
same,%Inh,[4],14%
same,%Inh,[5],13%
same,%Inh,[6],18%
same,%Inh,[7],13%
same,%Inh,[8],0%
same,%Inh,[9],5%
same,%Inh,[10],7%
same,%Inh,[11],0%
same,%Inh,[12],7%
same,%Inh,[13],17%
same,%Inh,[14],1%
same,%Inh,[15],14%
same,%Inh,[16],4%
same,%Inh,[17],4%
same,%Inh,[18],2%
same,%Inh,[19],11%
same,%Inh,[20],0%
CCC(CC)(CC)n1cnc2c(N)ncnc21 [SKF-97620],%Inh,[1],0%
same,%Inh,[2],0%
same,%Inh,[3],23%
same,%Inh,[4],0%
same,%Inh,[5],0%
same,%Inh,[6],13%
same,%Inh,[7],0%
same,%Inh,[8],0%
same,%Inh,[9],6%
same,%Inh,[10],16%
same,%Inh,[11],35%
same,%Inh,[12],0%
same,%Inh,[13],0%
same,%Inh,[14],1%
same,%Inh,[15],0%
same,%Inh,[16],0%
same,%Inh,[17],5%
same,%Inh,[18],4%
same,%Inh,[19],0%
same,%Inh,[20],0%
COC(=O)c1c(-c2ccccc2)c2cc(Cl)ccc2c(=O)n1Cc1ccc(S(C)(=O)=O)cc1,%Inh,[1],0%
same,%Inh,[2],0%
same,%Inh,[3],33%
same,%Inh,[4],0%
same,%Inh,[5],10%
same,%Inh,[6],4%
same,%Inh,[7],3%
same,%Inh,[8],0%
same,%Inh,[9],10%
same,%Inh,[10],10%
same,%Inh,[11],6%
same,%Inh,[12],23%
same,%Inh,[13],0%
same,%Inh,[14],0%
same,%Inh,[15],21%
same,%Inh,[16],0%
same,%Inh,[17],3%
same,%Inh,[18],100%
same,%Inh,[19],0%
same,%Inh,[20],0%
COc1ccc(-c2nc3n(c2-c2ccncc2)CCC3)cc1 [SKF-104493],%Inh,[1]; 1 µM,0% and 1%
same,%Inh,[2]; 1 µM,1% and 0%
same,%Inh,[3]; 1 µM,2% and 0%
same,%Inh,[4]; 1 µM,0% and 13%
same,%Inh,[5],0%
same,%Inh,[6]; 1 µM,16% and 15%
same,%Inh,[7]; 1 µM,16% and 11%
same,%Inh,[8]; 1 µM,0% and 6%
same,%Inh,[9]; 1 µM,5% and 1%
same,%Inh,[10]; 1 µM,10% and 0%
same,%Inh,[11]; 1 µM,6% and 9%
same,%Inh,[12]; 1 µM,23% and 2%
same,%Inh,[13],0%
same,%Inh,[14]; 1 µM,12% and 0%
same,%Inh,[15],0%
same,%Inh,[16]; 1 µM,40% and 18%
same,%Inh,[17]; 1 µM,22% and 7%
same,%Inh,[18]; 1 µM,0% and 13%
same,%Inh,[19],0%
same,%Inh,[20]; 1 µM,6% and 14%
COc1cc2c(Nc3cccc(NC(=O)c4ccccc4)c3)ncnc2cc1OCCCN1CCOCC1 [GSK223810],%Inh,[1],3%
same,%Inh,[2],0%
same,%Inh,[3],0%
same,%Inh,[4],0%
same,%Inh,[5],0%
same,%Inh,[6],29%
same,%Inh,[7],10%
same,%Inh,[8],10%
same,%Inh,[9],0%
same,%Inh,[10],16%
same,%Inh,[11],0%
same,%Inh,[12],83%
same,%Inh,[13],23%
same,%Inh,[14],63%
same,%Inh,[15],62%
same,%Inh,[16],60%
same,%Inh,[17],54%
same,%Inh,[18],13%
same,%Inh,[19],0%
same,%Inh,[20],18%
CC(=O)Nc1n[nH]c2ncc(-c3ccccc3)cc12 [SB-548492],%Inh,[1],6%
same,%Inh,[2],0%
same,%Inh,[3],0%
same,%Inh,[4],0%
same,%Inh,[5],1%
same,%Inh,[6],4%
same,%Inh,[7],41%
same,%Inh,[8],19%
same,%Inh,[9],32%
same,%Inh,[10],27%
same,%Inh,[11],0%
same,%Inh,[12],19%
same,%Inh,[13],3%
same,%Inh,[14],21%
same,%Inh,[15],0%
same,%Inh,[16],0%
same,%Inh,[17],34%
same,%Inh,[18],0%
same,%Inh,[19],0%
same,%Inh,[20],4%
Oc1ccc2ncnc(Nc3ccc(OCc4ccccc4)cc3)c2c1 [GI262866],%Inh,[1],0%
same,%Inh,[2],0%
same,%Inh,[3],7%
same,%Inh,[4],8%
same,%Inh,[5],23%
same,%Inh,[6],0%
same,%Inh,[7],37%
same,%Inh,[8],0%
same,%Inh,[9],21%
same,%Inh,[10],19%
same,%Inh,[11],0%
same,%Inh,[12],2%
same,%Inh,[13],0%
same,%Inh,[14],0%
same,%Inh,[15],8%
same,%Inh,[16],4%
same,%Inh,[17],30%
same,%Inh,[18],0%
same,%Inh,[19],17%
same,%Inh,[20],38%
C[C@@H]1CCN(C(=O)CO)C[C@@H]1N(C)c1ncnc2[nH]ccc12,%Inh,[1],2%
same,%Inh,[2],0%
same,%Inh,[3],0%
same,%Inh,[4],0%
same,%Inh,[5],1%
same,%Inh,[6],0%
same,%Inh,[7],3%
same,%Inh,[8],6%
same,%Inh,[9],0%
same,%Inh,[10],0%
same,%Inh,[11],19%
same,%Inh,[12],8%
same,%Inh,[13],21%
same,%Inh,[14],0%
same,%Inh,[15],33%
same,%Inh,[16],6%
same,%Inh,[17],0%
same,%Inh,[18],0%
same,%Inh,[19],0%
same,%Inh,[20],10%
O=C(Nc1n[nH]c2nc(-c3ccco3)c(Br)cc12)c1ccc(CN2CCCC2)cc1.O=C(O)[C@H](O)[C@@H](O)C(=O)O [SB-742352],%Inh,[1],62%
same,%Inh,[2],0%
same,%Inh,[3],0%
same,%Inh,[4],0%
same,%Inh,[5],0%
same,%Inh,[6],0%
same,%Inh,[7],16%
same,%Inh,[8],12%
same,%Inh,[9],0%
same,%Inh,[10],8%
same,%Inh,[11],0%
same,%Inh,[12],71%
same,%Inh,[13],0%
same,%Inh,[14],0%
same,%Inh,[15],0%
same,%Inh,[16],0%
same,%Inh,[17],0%
same,%Inh,[18],0%
same,%Inh,[19],0%
same,%Inh,[20],0%
CN1c2ccc(-c3ccc(C(=O)NCCO)cc3)cc2-c2[nH]ncc2S1(=O)=O,%Inh,[1],0%
same,%Inh,[2],1%
same,%Inh,[3],0%
same,%Inh,[4],0%
same,%Inh,[5],65%
same,%Inh,[6],2%
same,%Inh,[7],44%
same,%Inh,[8],86%
same,%Inh,[9],25%
same,%Inh,[10],40%
same,%Inh,[11],25%
same,%Inh,[12],0%
same,%Inh,[13],9%
same,%Inh,[14],7%
same,%Inh,[15],4%
same,%Inh,[16],5%
same,%Inh,[17],3%
same,%Inh,[18],0%
same,%Inh,[19],0%
same,%Inh,[20],6%
